# Measured values from paper PMC7862700, “An all-to-all approach to the identification of sequence-specific readers for epigenetic DNA modifications on cytosine”.
# Key:
# Experiment in all cases: DAPPL (digital affinity profiling via proximity ligation, sequencing); 10 mM Tris-HCl pH 7.5, 50 mM NaCl, 1 mM DTT, 4% glycerol, room temperature, 30 min; GST-TFs on glutathione beads, 16-mer random dsDNA library, 0.1% formaldehyde crosslink after washing; high values mean tight binding
# FEV = target: T1, FEV (Homo sapiens, UniProt Q99581 1-238); conditions: protein: recombinant; tags: N-terminal GST; dsDNA, one strand shown
# T1 sequence: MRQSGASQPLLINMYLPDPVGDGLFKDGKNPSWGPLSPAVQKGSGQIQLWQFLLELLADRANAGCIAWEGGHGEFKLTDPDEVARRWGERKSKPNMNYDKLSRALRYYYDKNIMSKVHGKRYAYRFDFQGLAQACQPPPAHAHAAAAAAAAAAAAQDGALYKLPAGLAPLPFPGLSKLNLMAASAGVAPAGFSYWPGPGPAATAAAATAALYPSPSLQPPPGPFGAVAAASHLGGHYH
# Method in brief: (§1)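 Human transcription factors fused to GST were expressed in yeast, captured on glutathione beads, given DNA barcodes and pooled with a GST-only negative control. Pools were incubated with 200 nmole of a 16-mer random double-stranded DNA library in Tris/NaCl/DTT/glycerol buffer at room temperature for 30 min. They were then washed, crosslinked with 0.1% formaldehyde, proximity-ligated (BsaI/T4 ligase, 1 h, 37 °C), PCR-amplified and sequenced on an Illumina NextSeq500. Binding signal is each 6-mer's read frequency for a factor divided by its frequency for the GST control.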
# ETV5 = ETV5 (Homo sapiens, UniProt P41161 1-510); conditions: protein: recombinant; tags: N-terminal GST; dsDNA, one strand shown
# Method in brief: as §1
# HSF1 = HSF1 (Homo sapiens, UniProt Q00613 1-529); conditions: protein: recombinant; tags: N-terminal GST; chain copies: 3; dsDNA, one strand shown
# Method in brief: as §1
# SPIC = target: T2, SPIC (Homo sapiens, UniProt Q8N5J4 1-248); conditions: protein: recombinant; tags: N-terminal GST; dsDNA, one strand shown
# T2 sequence: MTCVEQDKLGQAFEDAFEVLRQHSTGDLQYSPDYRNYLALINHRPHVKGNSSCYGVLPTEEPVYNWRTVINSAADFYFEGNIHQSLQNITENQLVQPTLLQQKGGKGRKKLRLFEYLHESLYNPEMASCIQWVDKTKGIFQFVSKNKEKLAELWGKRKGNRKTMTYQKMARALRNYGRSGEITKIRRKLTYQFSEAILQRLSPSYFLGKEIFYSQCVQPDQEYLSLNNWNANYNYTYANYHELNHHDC
# Method in brief: as §1
# ELF4 = ELF4 (Homo sapiens, UniProt Q99607 1-663); conditions: protein: recombinant; tags: N-terminal GST; dsDNA, one strand shown
# Method in brief: as §1
# ELK4 = target: T3, ELK4 (Homo sapiens, UniProt P28324-2 1-405); conditions: protein: recombinant; tags: N-terminal GST; dsDNA, one strand shown
# T3 sequence: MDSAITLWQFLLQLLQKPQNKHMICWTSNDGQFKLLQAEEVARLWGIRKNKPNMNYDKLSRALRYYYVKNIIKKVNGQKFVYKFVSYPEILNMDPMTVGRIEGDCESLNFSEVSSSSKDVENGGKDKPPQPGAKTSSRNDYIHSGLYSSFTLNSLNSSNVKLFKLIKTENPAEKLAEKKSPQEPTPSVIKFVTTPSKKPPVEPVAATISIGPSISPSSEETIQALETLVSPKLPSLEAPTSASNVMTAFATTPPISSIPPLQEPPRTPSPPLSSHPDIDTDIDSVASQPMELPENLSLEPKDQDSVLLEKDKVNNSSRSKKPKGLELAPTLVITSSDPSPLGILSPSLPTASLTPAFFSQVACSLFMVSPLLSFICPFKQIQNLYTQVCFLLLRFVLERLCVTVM
# Method in brief: as §1
# ETV2 = target: T4, ETV2 (Homo sapiens, UniProt O00321 1-342); conditions: protein: recombinant; tags: N-terminal GST; dsDNA, one strand shown
# T4 sequence: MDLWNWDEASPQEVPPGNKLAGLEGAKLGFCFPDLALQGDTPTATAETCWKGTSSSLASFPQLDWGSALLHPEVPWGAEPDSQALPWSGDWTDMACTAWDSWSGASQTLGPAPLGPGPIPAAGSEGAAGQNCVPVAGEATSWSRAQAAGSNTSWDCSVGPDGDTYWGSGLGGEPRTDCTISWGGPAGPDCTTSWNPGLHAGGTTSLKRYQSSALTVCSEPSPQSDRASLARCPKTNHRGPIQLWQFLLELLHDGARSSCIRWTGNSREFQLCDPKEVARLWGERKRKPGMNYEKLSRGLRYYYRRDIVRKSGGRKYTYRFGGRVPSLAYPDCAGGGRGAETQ
# Method in brief: as §1
# ELF3 = target: T5, ELF3 (Homo sapiens, UniProt P78545 1-371); conditions: protein: recombinant; tags: N-terminal GST; dsDNA, one strand shown
# T5 sequence: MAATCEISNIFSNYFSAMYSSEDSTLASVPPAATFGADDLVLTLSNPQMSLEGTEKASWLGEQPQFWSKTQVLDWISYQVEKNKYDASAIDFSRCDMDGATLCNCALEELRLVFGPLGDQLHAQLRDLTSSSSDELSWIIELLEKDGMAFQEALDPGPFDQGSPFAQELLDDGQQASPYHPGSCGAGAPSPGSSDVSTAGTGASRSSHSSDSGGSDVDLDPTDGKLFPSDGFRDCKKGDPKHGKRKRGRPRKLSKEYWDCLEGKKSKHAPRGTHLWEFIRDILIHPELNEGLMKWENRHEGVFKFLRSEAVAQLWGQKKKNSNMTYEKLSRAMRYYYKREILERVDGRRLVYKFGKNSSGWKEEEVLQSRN
# Method in brief: as §1
# CRX = CRX (Homo sapiens, UniProt O43186 1-299); conditions: protein: recombinant; tags: N-terminal GST; dsDNA, one strand shown
# Method in brief: as §1
# ETV1 = ETV1 (Homo sapiens, UniProt P50549 1-477); conditions: protein: recombinant; tags: N-terminal GST; dsDNA, one strand shown
# Method in brief: as §1
# ETV5, sequence (P41161 whole entry): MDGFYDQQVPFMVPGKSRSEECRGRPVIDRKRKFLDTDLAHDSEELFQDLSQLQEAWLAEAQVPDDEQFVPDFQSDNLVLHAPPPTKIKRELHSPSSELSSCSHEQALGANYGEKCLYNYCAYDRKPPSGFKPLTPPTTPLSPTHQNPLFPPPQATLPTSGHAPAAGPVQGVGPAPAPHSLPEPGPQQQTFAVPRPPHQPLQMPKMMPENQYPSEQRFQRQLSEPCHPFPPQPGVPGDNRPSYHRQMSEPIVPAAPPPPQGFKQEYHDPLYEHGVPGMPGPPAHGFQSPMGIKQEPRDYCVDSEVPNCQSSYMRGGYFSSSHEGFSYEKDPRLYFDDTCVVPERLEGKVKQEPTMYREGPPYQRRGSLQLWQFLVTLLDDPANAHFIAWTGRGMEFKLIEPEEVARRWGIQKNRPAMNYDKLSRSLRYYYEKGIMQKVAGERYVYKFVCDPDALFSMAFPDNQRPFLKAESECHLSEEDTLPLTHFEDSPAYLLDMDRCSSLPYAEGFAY
# HSF1, sequence (Q00613 whole entry): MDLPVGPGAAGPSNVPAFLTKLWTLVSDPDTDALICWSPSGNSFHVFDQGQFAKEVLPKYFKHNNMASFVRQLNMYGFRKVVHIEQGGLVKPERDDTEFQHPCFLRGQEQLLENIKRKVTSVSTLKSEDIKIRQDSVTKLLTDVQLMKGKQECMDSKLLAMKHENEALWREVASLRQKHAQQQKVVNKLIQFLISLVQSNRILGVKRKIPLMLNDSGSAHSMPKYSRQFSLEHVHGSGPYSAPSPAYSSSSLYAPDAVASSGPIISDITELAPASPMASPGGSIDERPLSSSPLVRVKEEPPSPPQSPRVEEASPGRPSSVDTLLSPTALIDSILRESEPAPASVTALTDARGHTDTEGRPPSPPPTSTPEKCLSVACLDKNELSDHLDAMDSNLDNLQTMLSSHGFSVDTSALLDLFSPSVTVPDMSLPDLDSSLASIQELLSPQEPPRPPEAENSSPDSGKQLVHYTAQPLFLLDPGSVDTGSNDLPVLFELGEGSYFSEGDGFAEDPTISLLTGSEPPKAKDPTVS
# ETV1, sequence (P50549 whole entry): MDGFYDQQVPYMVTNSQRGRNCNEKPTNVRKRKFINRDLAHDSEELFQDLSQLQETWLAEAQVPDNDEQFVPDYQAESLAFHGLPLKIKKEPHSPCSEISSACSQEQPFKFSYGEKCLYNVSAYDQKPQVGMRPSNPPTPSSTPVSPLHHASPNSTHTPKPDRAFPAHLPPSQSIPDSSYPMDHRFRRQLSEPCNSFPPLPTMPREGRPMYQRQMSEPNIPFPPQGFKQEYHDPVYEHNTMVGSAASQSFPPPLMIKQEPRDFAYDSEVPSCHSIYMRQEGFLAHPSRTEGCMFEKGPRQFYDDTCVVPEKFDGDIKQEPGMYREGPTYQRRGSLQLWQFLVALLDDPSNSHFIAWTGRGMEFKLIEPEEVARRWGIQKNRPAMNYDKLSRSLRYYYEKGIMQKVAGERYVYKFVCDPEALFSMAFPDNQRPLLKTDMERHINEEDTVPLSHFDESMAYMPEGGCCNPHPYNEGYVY
# ELF4, sequence (Q99607 whole entry): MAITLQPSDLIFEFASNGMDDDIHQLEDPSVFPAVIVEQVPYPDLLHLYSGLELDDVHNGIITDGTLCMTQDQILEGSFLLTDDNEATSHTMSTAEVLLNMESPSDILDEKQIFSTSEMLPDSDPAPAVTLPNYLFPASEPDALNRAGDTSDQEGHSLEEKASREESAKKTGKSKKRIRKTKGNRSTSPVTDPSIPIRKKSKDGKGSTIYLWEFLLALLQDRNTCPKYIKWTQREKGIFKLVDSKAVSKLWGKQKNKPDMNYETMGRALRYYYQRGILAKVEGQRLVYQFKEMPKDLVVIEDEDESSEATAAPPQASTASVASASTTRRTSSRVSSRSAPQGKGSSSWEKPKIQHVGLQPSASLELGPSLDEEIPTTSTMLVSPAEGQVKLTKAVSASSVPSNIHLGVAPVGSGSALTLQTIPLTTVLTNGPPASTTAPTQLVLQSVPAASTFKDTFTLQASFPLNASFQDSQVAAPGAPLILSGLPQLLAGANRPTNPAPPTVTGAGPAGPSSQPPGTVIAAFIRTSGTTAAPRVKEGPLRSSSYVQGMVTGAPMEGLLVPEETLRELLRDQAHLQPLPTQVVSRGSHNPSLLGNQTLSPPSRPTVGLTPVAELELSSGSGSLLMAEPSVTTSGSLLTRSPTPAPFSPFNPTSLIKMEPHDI
# CRX, sequence (O43186 whole entry): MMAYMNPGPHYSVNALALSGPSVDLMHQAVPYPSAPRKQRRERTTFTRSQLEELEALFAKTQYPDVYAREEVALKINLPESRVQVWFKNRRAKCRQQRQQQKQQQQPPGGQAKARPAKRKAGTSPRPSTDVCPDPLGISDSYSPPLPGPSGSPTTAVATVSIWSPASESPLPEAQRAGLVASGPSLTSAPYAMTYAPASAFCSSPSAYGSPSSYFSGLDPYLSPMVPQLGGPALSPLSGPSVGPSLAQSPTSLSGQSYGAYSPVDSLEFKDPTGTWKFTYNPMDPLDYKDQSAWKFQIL
sequence,measurement,setting,value
ATACAT,binding signal,FEV,"1.29 fold enrichment (6-mer frequency, TF over GST control)"
same,binding signal,ETV5,"1.23 fold enrichment (6-mer frequency, TF over GST control)"
same,binding signal,HSF1,"1.01 fold enrichment (6-mer frequency, TF over GST control)"
same,binding signal,SPIC,"1.15 fold enrichment (6-mer frequency, TF over GST control)"
same,binding signal,ELF4,"1.33 fold enrichment (6-mer frequency, TF over GST control)"
same,binding signal,ELK4,"1.31 fold enrichment (6-mer frequency, TF over GST control)"
same,binding signal,ETV2,"1.33 fold enrichment (6-mer frequency, TF over GST control)"
same,binding signal,ELF3,"1.15 fold enrichment (6-mer frequency, TF over GST control)"
same,binding signal,CRX,"1.06 fold enrichment (6-mer frequency, TF over GST control)"
same,binding signal,ETV1,"1.33 fold enrichment (6-mer frequency, TF over GST control)"
